Laboratory results from PubChem BioAssay AID504339 (National Center for Advancing Translational Sciences (NCATS), 2011).
Screen size: about 390,000 compounds; about 17,000 (4.4%) were called active. Another 8% or so got no clear call; they are omitted. Calls come from the whole dose curve; as a rule, active = well fitted inhibition curve with a large enough effect; inconclusive = small, poorly fitted or top-dose-only effect; inactive = no such curve, though single readings can be large or run the other way. What follows is part of a selection rich in actives, with near analogues and random picks from the rest.
% is set by controls: 0 for no effect and ±100 for the full control effect; potency is the fitted concentration of half-maximal effect.
Note: nearly all actives have a fitted effect of over 50% in size.

What follows are compounds tested against Lysine-specific demethylase 4A (Homo sapiens) (UniProt O75164) (assay: qHTS Assay for Inhibitors of JMJD2A-Tudor Domain). Details: AlphaScreen JMJD2A-Tudor / H3K4me3 peptide binding; series mostly up to 114 µM; activity change, negative = inhibition: at the top concentration.
Sequence of Lysine-specific demethylase 4A (Homo sapiens) (O75164 whole entry, looked up, the tested form may be a part): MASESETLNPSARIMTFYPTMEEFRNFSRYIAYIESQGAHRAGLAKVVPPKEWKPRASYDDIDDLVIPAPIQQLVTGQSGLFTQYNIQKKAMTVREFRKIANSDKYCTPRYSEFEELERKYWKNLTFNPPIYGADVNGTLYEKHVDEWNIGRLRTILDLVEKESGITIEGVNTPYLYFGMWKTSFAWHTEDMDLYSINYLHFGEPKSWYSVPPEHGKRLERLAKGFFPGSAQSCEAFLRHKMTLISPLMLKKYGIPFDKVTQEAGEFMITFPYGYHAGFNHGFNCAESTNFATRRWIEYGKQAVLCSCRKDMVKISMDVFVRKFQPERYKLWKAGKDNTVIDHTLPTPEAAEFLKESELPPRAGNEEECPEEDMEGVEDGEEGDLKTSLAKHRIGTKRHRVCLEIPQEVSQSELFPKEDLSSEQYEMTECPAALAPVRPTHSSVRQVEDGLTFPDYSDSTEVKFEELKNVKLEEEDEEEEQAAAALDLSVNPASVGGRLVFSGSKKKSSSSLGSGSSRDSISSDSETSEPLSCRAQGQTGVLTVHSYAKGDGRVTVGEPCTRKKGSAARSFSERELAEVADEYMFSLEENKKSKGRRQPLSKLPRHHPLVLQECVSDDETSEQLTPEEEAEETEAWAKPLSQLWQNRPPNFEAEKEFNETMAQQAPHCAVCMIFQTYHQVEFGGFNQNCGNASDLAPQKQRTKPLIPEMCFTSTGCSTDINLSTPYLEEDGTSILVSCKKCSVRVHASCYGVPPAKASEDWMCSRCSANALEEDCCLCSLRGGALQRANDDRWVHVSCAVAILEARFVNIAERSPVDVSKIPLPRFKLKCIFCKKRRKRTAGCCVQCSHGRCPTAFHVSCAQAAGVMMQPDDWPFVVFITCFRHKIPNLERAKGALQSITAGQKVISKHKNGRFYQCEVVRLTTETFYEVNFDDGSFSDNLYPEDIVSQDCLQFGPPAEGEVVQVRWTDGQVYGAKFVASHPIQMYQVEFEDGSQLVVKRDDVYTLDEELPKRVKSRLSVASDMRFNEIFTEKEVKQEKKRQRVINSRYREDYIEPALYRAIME
In the case of `CCCc1cc(-c2n[nH]c(=S)n2Cc2ccccc2)cs1`, the “activity change, negative = inhibition” value is reported as -26% (inactive).
With `O=C(CCCCn1c(=O)c2ccccc2n(CC(=O)Nc2cccc(C(F)(F)F)c2)c1=O)NCc1ccc2c(c1)OCO2` the “activity change, negative = inhibition” value was -16.7% (inactive).
`CCC1(C)Cc2c(sc3[nH]c(=S)n(Cc4ccccc4)c(=O)c23)CO1` (centres undefined) was tested, and the “activity change, negative = inhibition” value was -32.6% (inactive).
With `O=S(=O)(c1ccccc1)c1nc(-c2ccc(Cl)cc2Cl)oc1N1CCCCC1` the “activity change, negative = inhibition” value was -30.6% (inactive).
`Cc1ccccc1-c1nc2scc(CCNC(=O)C(=O)Nc3ccc(F)cc3F)n2n1` was tested, and the “activity change, negative = inhibition” value was 6.39% (inactive).
For `COc1ccccc1CNC(=O)NCc1noc2ccc(C)cc12`, the “activity change, negative = inhibition” value was 7.33% (inactive).
In the case of `O=C(CSCc1cnn(-c2ccccc2)c1-n1cccc1)NCc1ccc(Cl)cc1`, the “activity change, negative = inhibition” value is reported as -6.62% (inactive).
`O=C(Cc1ccc(Cl)cc1)NCC(c1cccs1)S(=O)(=O)c1ccc(Cl)cc1` (centres undefined) was tested, and the “activity change, negative = inhibition” value was -13.3% (inactive).
For `CCOc1ccc(S(=O)(=O)c2cn(Cc3ccccc3)c3ccc(OCC)cc3c2=O)cc1`, the “activity change, negative = inhibition” value was -4.3% (inactive).
With `O=C(Cn1ncc2c3ccccc3n(Cc3ccccc3)c2c1=O)NC1CCCCCC1` the “activity change, negative = inhibition” value was -9.73% (inactive).
With `COc1ccc(-c2nnc(SCC(=O)Nc3ccc(C(C)C)cc3)nc2-c2ccc(OC)c(OC)c2)cc1OC` the “activity change, negative = inhibition” value was -8% (inactive).
For `Nn1c(SCC(=O)Nc2nccs2)nncc1=O`, the Potency was 28.2 µM (active).
For `COc1ccc(Cn2c(=O)[nH]c3cc(C(=O)N4CCN(C(=O)c5ccco5)CC4)ccc3c2=O)cc1`, the “activity change, negative = inhibition” value was -15.6% (inactive).
`COc1cc(C)c(S(=O)(=O)N2CCOCC2)c(C)c1C` was tested, and the “activity change, negative = inhibition” value was 0% (inactive).
In the case of `Cc1ccc(Cl)cc1-n1ncc2c(N3CCC(C(N)=O)CC3)ncnc21`, the Potency is reported as “inactive”.
For `COC(=O)c1ccc(COc2ccc(/C=C/C(=O)c3ccc(OC)c(CSCC(=O)O)c3)cc2OC)cc1`, the Potency was 50.1 µM (active).
For `Cc1cc(C)cc(NC(=O)NC2CCCCCCC2)c1`, the “activity change, negative = inhibition” value was -2.76% (inactive).
In the case of `COc1ccc(C/C(N)=N/OC(=O)c2ccco2)cc1OC`, the Potency is reported as 44.7 µM (active).
With `Cc1cc(C)n2nc(C(=O)N3CCN(Cc4ccc5c(c4)OCO5)CC3)nc2n1` the “activity change, negative = inhibition” value was -4.9% (inactive).
In the case of `CN(C)c1ccc(C(CNS(=O)(=O)c2cc(F)ccc2F)N2CCOCC2)cc1` (centres undefined), the “activity change, negative = inhibition” value is reported as -27.5% (inactive).
For `COc1ccc(C2CC(=O)Nc3c2c(=O)nc2c(C)cccn32)cc1OC` (centres undefined), the “activity change, negative = inhibition” value was -18.9% (inactive).
`COc1ccc(-c2nc(S(=O)(=O)c3ccccc3)c(N3CCCCC3)o2)cc1` was tested, and the “activity change, negative = inhibition” value was -10% (inactive).
With `Cc1cc(-c2ccccc2)n2nc(-c3ccccc3)cc2n1` the “activity change, negative = inhibition” value was 260% (inactive).
`CCOc1cc2[nH]c(=S)n(CCN3CCCCC3C)c(=O)c2cc1OCC` (centres undefined) was tested, and the “activity change, negative = inhibition” value was 0% (inactive).
For `CCC(C(=O)Nc1cccc(Cl)c1C)n1nc(-c2ccc(C)cc2)ccc1=O` (centres undefined), the “activity change, negative = inhibition” value was 1.57% (inactive).
With `O=S(=O)(c1cccs1)N1CCN(Cc2ccccc2)CC1` the “activity change, negative = inhibition” value was -5.93% (inactive).
For `O=C(CSc1nc2ccccc2nc1Cc1ccccc1)N1CCCCC1`, the “activity change, negative = inhibition” value was 8.77% (inactive).
With `CC1(C)CCc2cc(S(=O)(=O)N3CCN(c4nc(-c5cccs5)nc5ccccc45)CC3)ccc2O1` the “activity change, negative = inhibition” value was -16.3% (inactive).
For `CCOc1ccc(NC(=O)CC2C(=O)N(c3cccc(OC)c3)C(=O)N2C2CCCCC2)cc1` (centres undefined), the “activity change, negative = inhibition” value was -28.5% (inactive).
